# Earlier results in PubChem BioAssay AID977610.
# The campaign covered roughly 3,600 compounds. About 3,600 (100%) were called active. The limit is not given here; nearly all actives have Ki up to about 18000 µM. The set was probably picked from earlier hits. This is one part of the list. Bridge positions count the residues as written; N and C are the ends. Square brackets hold non-standard residues; d marks the D form. Peptide text beside a SMILES is read from it. Orn(CH(NH2)2) = NC(N)NCCC[C@H](N)C(=O)O
# Assay: PubChem AID 977610
# Settings: PDB protein-ligand complexes, literature Ki
smiles,measurement,setting,value
C[C@@H](N)C(=O)N[C@H](C)C(=O)O (H-[dA]-[dA]-OH),Ki,"protein: vancomycin resistance D,D-dipeptidase/D,D-pentapeptidase VanXYc D59S mutant, PDB entry 4oak",59.7 µM (active)
O=c1[nH]c(=O)n([C@@H]2O[C@H](CO[P+](O)(O)O[P+](O)(O)O)[C@@H](O)[C@H]2O)cc1-c1ccc(CO)s1,Ki,"protein: Histo-blood group ABO system transferase, PDB entry 3v0p",0.53 µM (active)
O=c1[nH]c(=O)n([C@@H]2O[C@H](CO[P+](O)(O)O[P+](O)(O)O[C@H]3O[C@H](CO)[C@H](O)[C@H](O)[C@H]3O)[C@@H](O)[C@H]2O)cc1-c1ccccc1,Ki,"protein: Histo-blood group ABO system transferase, PDB entry 3v0l",3 µM (active)
N[C@](CF)(Cc1c[nH]c2ccccc12)C(=O)O,Ki,"protein: Pyridoxal-dependent decarboxylase domain protein RUMGNA-01526, PDB entry 4obv",178000 µM (active)
CN(C)CCOc1cccc(-c2ccc(Cl)cc2)c1CN1CCN(c2ccc(C(=O)NS(=O)(=O)c3ccc(NCC4CCOCC4)c([N+](=O)[O-])c3)c(Oc3ccc4[nH]ccc4c3)c2)CC1,Ki,"protein: Apoptosis regulator Bcl-2, PDB entry 4lxe",0.0001 µM (active)
same,Ki,"protein: Apoptosis regulator Bcl-2, PDB entry 4man",1e-05 µM (active)
CN1C(=O)[C@@](CCC2CCCCC2)(C[C@H]2CCC[C@@H](Nc3ccc4ccccc4n3)C2)N=C1N,Ki,"protein: Beta-secretase 1 BACE 1, PDB entry 4r95",0.014 µM (active)
COc1ccc(-c2cc(Oc3cc(C)cc(OC)c3)cc(C)n2)cc1,Ki,"protein: Macrophage migration inhibitory factor-like protein MIF, PDB entry 4p7s",0.038 µM (active)
Cc1cc(Oc2cccc(O)c2)cc(-c2ccccc2)n1,Ki,"protein: Macrophage migration inhibitory factor-like protein MIF, PDB entry 4p7m",0.039 µM (active)
COc1cc(O)c2c(c1)/C=C/C[C@H](O)[C@H](O)C(O)CCC[C@H](C)OC2=O (stereo partly drawn),Ki,"protein: Tak1-Tab1 fusion protein, PDB entry 4gs6",0.071 µM (active)
Cc1ncc(CO[P+](O)(O)O)c(CNc2co[nH]c2=O)c1O,Ki,"protein: methionine gamma-lyase MGL, PDB entry 4oma",68 µM (active)
CCCN1CCC(c2nc3c(C(N)=O)cccc3[nH]2)CC1,Ki,"protein: Poly [ADP-ribose] polymerase 1, PARP-1, PDB entry 2rcw",0.008 µM (active)
O=C(O)Cc1nn(Cc2nc3cc(C(F)(F)F)ccc3s2)c(=O)c2ccccc12,Ki,"protein: Lactoylglutathione lyase, PDB entry 4kyh",1.2 µM (active)
O=C(NS(=O)(=O)c1ccc(NC2CCOCC2)c([N+](=O)[O-])c1)c1ccc(N2CCN(CC3=C(c4ccc(Cl)cc4)CCOC3)CC2)cc1,Ki,"protein: Apoptosis regulator Bcl-2, PDB entry 4lxd",0.059 µM (active)
CC1(C)CCC(c2ccc(Cl)cc2)=C(CN2CCN(c3ccc(C(=O)NS(=O)(=O)c4ccc(N[C@H](CCN5CCOCC5)CSc5ccccc5)c(S(=O)(=O)C(F)(F)F)c4)cc3)CC2)C1,Ki,"protein: Apoptosis regulator Bcl-2, PDB entry 4lvt",4.4e-05 µM (active)
CSCC[C@@H]1NC(=O)[C@H](CCCNC(N)N)NC(=O)[C@H](Cc2cnc[nH]2)NC(=O)[C@H](CC(N)=O)NC(=O)[C@H](CCC(=O)O)NC(=O)[C@H](CC(C)C)NC(=O)CNC(=O)[C@H](CCCNC(N)N)NC(=O)[C@H](Cc2c[nH]c3ccccc23)NC(=O)[C@H](CO)NC(=O)[C@@H](N)CSSC[C@@H](C(=O)O)NC1=O (H-CSW[Orn(CH(NH2)2)]GLENH[Orn(CH(NH2)2)]MC-OH; disulfide 1-12),Ki,"protein: Plasminogen activator, urokinase, PDB entry 2nwn",0.5 µM (active)
NC(=O)C[C@@H]1NC(=O)[C@@H](N)CSSC[C@@H](C(=O)NCC(=O)O)NC(=O)[C@H](CCCN=C(N)N)NC(=O)CNC1=O (H-CNGRCG-OH; disulfide 1-5),Ki,"protein: Aminopeptidase N pAPN, PDB entry 4ou3",38.7 µM (active)
CC(C)C[C@H](NC(=O)[C@@H]1CSS[C@@H]2CSSC[C@H](NC(=O)CNC(=O)[C@H](CCCN=C(N)N)NC(=O)CNC(=O)[C@H](CC(C)C)NC(=O)[C@@H](NC(=O)CN)C2)C(=O)N[C@@H](CCC(=O)O)C(=O)N[C@@H](CC(N)=O)C(=O)N[C@@H](Cc2cnc[nH]2)C(=O)N[C@@H](CCCN=C(N)N)C(=O)N1)C(N)=O,Ki,"protein: Urokinase-type plasminogen activator, PDB entry 4os2",0.2 µM (active)
CC(C)C[C@H](NC(=O)[C@@H]1CSSC[C@H]2C[C@H](NC(=O)CN)C(=O)N[C@@H](CC(C)C)C(=O)NCC(=O)N[C@@H](CCCN=C(N)N)C(=O)NCC(=O)N[C@@H](CSS2)C(=O)N[C@@H](CCC(=O)O)C(=O)N[C@@H](CC(N)=O)C(=O)N[C@@H](Cc2cnc[nH]2)C(=O)N[C@@H](CCCN=C(N)N)C(=O)N1)C(N)=O,Ki,"protein: Urokinase-type plasminogen activator, PDB entry 4os6",0.36 µM (active)
"CC(C)C[C@H](NC(=O)[C@@H]1CSSC[C@H](N)C(=O)N[C@H]2CSSC[C@H](NC(=O)CNC(=O)[C@H](CCCNC(N)N)NC(=O)CNC(=O)[C@H](CC(C)C)NC2=O)C(=O)N[C@@H](CCC(=O)O)C(=O)N[C@@H](CC(N)=O)C(=O)N[C@@H](Cc2cnc[nH]2)C(=O)N[C@@H](CCCNC(N)N)C(=O)N1)C(N)=O (H-CCLG[Orn(CH(NH2)2)]GCENH[Orn(CH(NH2)2)]CL-NH2; disulfide 1-12, 2-7)",Ki,"protein: Urokinase-type plasminogen activator (C122A, N145Q mutation), PDB entry 4gly",7.7 µM (active)
O=c1cc(-c2ccc(Br)cc2)oc2ccccc12,Ki,"protein: Tankyrase-2, PDB entry 4kzu",0.313 µM (active)
C=CC[C@H](C(=O)N1CCCC[C@H]1C(=O)O[C@H](CCc1ccc(OC)c(OC)c1)c1cccc(OCC(=O)O)c1)c1cc(OC)c(OC)c(OC)c1,Ki,"protein: Peptidyl-prolyl cis-trans isomerase FKBP5 FKBP51FK1, PDB entry 4tw6",61 µM (active)
COc1ccc(CC[C@@H](OC(=O)[C@@H]2CCCCN2C(=O)[C@H](c2cc(OC)c(OC)c(OC)c2)[C@@H]2C=CCCC2)c2cccc(OCCN3CCOCC3)c2)cc1OC,Ki,"protein: Peptidyl-prolyl cis-trans isomerase FKBP5 FKBP51FK1, PDB entry 4tw7",0.026 µM (active)
COc1ccc(CC[C@@H](OC(=O)[C@@H]2CCCCN2C(=O)[C@H](c2cc(OC)c(OC)c(OC)c2)[C@@H]2CC=CCC2)c2cccc(OCC(=O)NCc3c(O)ccc4cc5ccc(=O)cc-5oc34)c2)cc1OC,Ki,"protein: Peptidyl-prolyl cis-trans isomerase FKBP4 FKBP52FK1FK2, PDB entry 4tw8",2.61 µM (active)
OC[C@H]1CNC[C@@H](O)[C@@H]1O,Ki,"protein: Beta-glucosidase 1, PDB entry 4iic",14 µM (active)
OC[C@H]1CNC[C@@H](O)[C@@H]1O[C@@H]1O[C@H](CO)[C@@H](O)[C@H](O)[C@@H]1O,Ki,"protein: GH26 beta-mannanase CjMan26C from Cellvibrio japonicus, PDB entry 4cd4",0.263 µM (active)
same,Ki,"protein: GH113 beta-mannanase AaManA from Alicyclobacillus acidocaldarius, PDB entry 4cd6",260 µM (active)
O=C(c1ccc(F)c(F)c1Nc1ccc(I)cc1F)N1CC(O)([C@@H]2CCCCN2)C1,Ki,"protein: Dual specificity mitogen-activated protein kinase kinase 1, PDB entry 4lmn",5e-05 µM (active)
